Where “and” joins values, the source holds several entries; their conditions need not be identical. Equal values may be shown once. In all, about 300,000 compounds went through this assay and about 37,000 (12%) were called active. Shown is part of a subset that was picked to be rich in actives. A number with no mark means an inactive call. No stated cut-off is given here; in the data, active means max response mostly above about 13% (no sharp cut-off); inactive means mostly below about 14%.

This assay can be described thus: Cycloheximide Counterscreen for Small Molecule Inhibitors of Shiga Toxin. Further: read at 38.3 µM for the half of the compounds with a filed dose; 0% is about no effect. The note with it: cell reporter, cycloheximide protein synthesis inhibition counterscreen; stronger effect = higher value. (In general: Counterscreens check selectivity or assay interference.)
Turning to `O=C(NCCCN1CCOCC1)c1ccc2c(c1)N(Cc1cccc(F)c1)C(=O)c1ccccc1S2`, the max response is -7.81%.
The figure for `Cc1ccc2c(c1)N(CC(=O)NCCc1ccc(Cl)cc1)C(=O)c1cccnc1O2` is -1.47%; for `CC(C)c1cc(C(=O)N/N=C/c2ccoc2)c(O)c(C(C)C)c1` it is 6.52%; for `Cc1ccc(-c2ccc(=O)n(Cc3ccc(F)cc3Cl)n2)cc1` it is 7.94%.
The figure for `CN(C)c1ccc(S(=O)(=O)NCC(=O)NCC2CCCCC2)cc1[N+](=O)[O-]` is -5.92%.
The figure for `COc1cccc2c(N/N=C/c3ccco3)cc(C)nc12` is 18.9%; for `COc1ccc(C2CC(=O)NC(=O)C2)cc1` it is 5.71%.
For the compound `COc1ccc(N(CC(=O)Nc2ccc(F)c(F)c2)S(=O)(=O)c2c(C)[nH]c(=O)[nH]c2=O)cc1`, the max response is -1.45%.
As to `COc1ccc(NC(=O)NNC(=O)COc2cc(C)c(Cl)c(C)c2)c(OC)c1`, the max response was 0.264%.
As for `COc1cc(NS(=O)(=O)c2ccc3ccccc3c2)c2ncccc2c1`, the figure is -1.06% and -1.79%.
As for `Cc1ccc(C2CCN(C(=S)Nc3cccc(Cl)c3)C2)cc1` (stereo unspecified), the figure is 23.2% (active); as for `COCCCNC(=O)C1CC(=O)N(CCc2ccc(F)cc2)C1` (stereo unspecified), -0.645%; as for `N#Cc1ccc(C(=O)Nc2nc(-c3cccs3)c(C(=O)C(F)(F)F)s2)cc1`, 0.458%.
As for `COC(=O)[C@@H](NC(=O)Nc1cc(Cl)ccc1C)C(C)C`, the figure is -5.71%; as for `COc1cc(NC(=O)CCNC(=O)Cn2ccc3ccccc3c2=O)cc(OC)c1OC`, -5.95%; as for `Oc1ccc(CNc2ccccc2O)cc1`, 35.8% (active).
Turning to `CN(C(=O)COC(=O)c1nc(Cl)ccc1Cl)C1CCS(=O)(=O)C1` (stereo unspecified), the max response was -1.17%.
On to `CC1CCC(N2CC(=O)N(Cc3ccc4c(c3)OCO4)C(c3ccc(F)cc3)C2=O)CC1` (stereo unspecified), for which the max response is -2.2%.
The figure for `CC(C)c1ccc(NC(=S)NC2CC3C=CC2C3)cc1` (stereo unspecified) is 51.4% (active).
As for `Cc1ccccc1-c1ccc(C(=O)O)s1`, the figure is 27.3%; as for `O=C(O)c1ccc(/C=C2\SC(=S)N(NC(=O)c3ccc(Br)cc3)C2=O)cc1`, -2.52%.
The figure for `C/C(CCc1ccccc1)=N\NC(=O)c1ccc(CN2CCOCC2)cc1` is 6.88%; for `Oc1ccc(Cl)cc1/C=N/c1nc2ccccc2[nH]1` it is 23.3%; for `COc1cc(SC)ccc1C(=O)Nc1nc(C)cs1` it is -6.32%.
`COc1ccc(NC(=O)c2cccc3c2C(=O)N(CC2CCCO2)C3)cc1OC` (stereo unspecified): the max response was 1.17%.
As for `COc1ccc2oc(=O)cc(CN3CCOCC3)c2c1`, the figure is -3.2%; as for `Cc1ccc(-c2cn3cc([N+](=O)[O-])ccc3n2)cc1`, 92.8% (active); as for `COc1ccc(-c2nc(SCC(=O)N3CCCC3)n[nH]2)cc1`, -1.17%.
The figure for `CCCC(=O)Nc1nc2ccc(NC(=O)c3c(F)c(F)c(OC)c(F)c3F)cc2s1` is -1.72%; for `Cn1nnnc1SCC(=O)Nc1nc2ccccc2s1` it is 28.7% (active).
As for `Cc1cc(NC(=O)c2ccco2)c(=O)n(Cc2c(F)cccc2Cl)c1`, the figure is -2.05%.
Turning to `COc1ccc(S(=O)(=O)N2CCN(c3ncnc4c(-c5ccccc5)nsc34)CC2)cc1`, the max response is -2.92%.
As for `CCOCCCNC(=O)c1c[nH]c2cc(C)ccc2c1=O`, the figure is 15.4% (active).
The figure for `Cc1nn(Cc2ccc(Cl)c(Cl)c2)c(C)c1NC(=O)c1cc(C2CC2)on1` is -1.12%; for `COC(=O)c1sccc1NC(=O)c1csc2c1CCCC2` it is 11.4%.
In the case of `O=C(Nc1cccc(Cl)c1N1CCOCC1)c1cccnc1`, the max response is 6.59%.
As for `COc1ccc(-c2noc(COc3ccc(Cl)c(C)c3)n2)cc1`, the figure is 8.61%; as for `CC(C)(C)NC(=O)NC(=O)COC(=O)C1c2ccccc2Oc2ccccc21`, 0.419%; as for `COc1ccc(OC(C)C(=O)NCCc2nc3ccccc3[nH]2)cc1` (stereo unspecified), -2.98%.
As for `Cc1ccc(C(=O)N/N=C\c2cc(Br)c(Br)o2)cn1`, the max response was 3.37%.
The figure for `CCC1(C)Cc2c(sc3nc(SC)nc(N)c23)CO1` (stereo unspecified) is 8.94%; for `COc1cc(C(=O)N[C@@H](C)C(=O)NCc2ccco2)cc(OC)c1OC` it is -1.35%.
The figure for `COc1ccc(Cl)cc1NC(=O)CCS(=O)(=O)c1ccc(Br)cc1` is -3.81%; for `O=C(NC(=S)Nc1ccc(S(=O)(=O)Nc2ncccn2)cc1)c1cccc(Br)c1` it is 5.33%.
The figure for `Clc1c(OCCCn2ccnc2)ccc2ccccc12` is 20.6% (active); for `C=C(C)CNC(=S)/N=c1\scc(C)n1CC` it is 10.1%; for `Cn1nc(-c2ccc(Cl)cc2)c2cc(C(=O)NCc3ccco3)sc21` it is -3.6%.
Turning to `CCS(=O)(=O)n1nc(-c2ccc(OC)cc2)nc1SC`, the max response is 23.6% (active).
The figure for `CN1CCNC(=O)C1CC(=O)NCCC1=CCCCC1` (stereo unspecified) is 6.87%; for `O=C(NCCO)C(=O)NCC(c1ccc2c(c1)OCO2)N1CCN(c2ccc(F)cc2)CC1` (stereo unspecified) it is -1.46%.
As for `COc1ccc(CCNC(=O)C(Sc2ccccn2)c2ccccc2)cc1OC` (stereo unspecified), the max response was -1.92%.
Turning to `O=C(c1ccco1)N1CCN(C(=O)C2CC(c3ccc(F)cc3)=NO2)CC1` (stereo unspecified), the max response was -6.02%.
Take `COc1ccc(S(=O)(=O)N2CCOC2CNC(=O)C(=O)NCc2ccncc2)cc1OC` (stereo unspecified): the max response is -2.13%.
As for `C/C(=N\Nc1ccc(S(N)(=O)=O)cc1[N+](=O)[O-])c1cccs1`, the max response is -5.09%.
Regarding `CCCCSc1nnc(-c2ccc(NC(=O)CC)cc2)n1C`, the max response was -3.61%.
In the case of `CC(=O)Nc1cccc(NC(=O)CSc2nccn2Cc2ccc(F)cc2)c1`, the max response is -0.128%.
The figure for `CCOc1ccc(C2C(C#N)=C(N)N(N(C)C)C3=C2C(=O)CCC3)cc1` (stereo unspecified) is 0.68%; for `CCOC(=O)c1nnn2c1nc(N1CCN(c3ccccc3)CC1)c1ccccc12` it is -4.05%.
As to `CCNC(=O)c1sccc1-n1cccc1`, the max response was 2.68%.
On to `Cc1cccc(Oc2c([N+](=O)[O-])c(=O)n(C)c3ccccc23)c1`, for which the max response is 6.49%.
On to `Cc1ccc(S(=O)(=O)N(C)C)cc1NC(=O)C1Cc2ccccc2CN1C(=O)c1ccco1` (stereo unspecified), for which the max response was -2.92%.
As for `O=C(CN1CCN(CC(=O)Nc2ccc3c(c2)OCO3)CC1)Nc1ccc(F)cc1`, the figure is -2.15%; as for `Fc1ccc(-c2ccc(-c3nn4c(-c5ccco5)nnc4s3)o2)cc1`, 12.8% (active); as for `O=C(NCc1cccc(Cl)c1)C1CCN(c2nnc(N3CCCC3=O)s2)CC1`, -2.64%.
Regarding `CCOc1cc(/C=C(\C#N)c2nc(-c3cccs3)c(NC(C)=O)s2)ccc1O`, the max response is 1.82%.
The figure for `Cc1ccc(-n2c(SCC(=O)N3CCC(C(=O)O)CC3)nc3ccccc3c2=O)cc1C` is 25.2% (active); for `COc1cccc(-c2nn(-c3ccccc3)cc2/C=C(\C#N)C(=O)NCCCn2ccnc2)c1` it is 10.5%.
For the compound `CC(C)n1c(=S)[nH]c2cc(C(F)(F)F)ccc21`, the max response was 12.9%.
The figure for `Cc1cccc(-c2noc(-c3ccc(F)cc3)n2)c1` is 70.7% (active); for `CCOC(=O)C1CCN(S(=O)(=O)c2c(C)noc2C)CC1` it is -1.8%; for `CCN(CC)CCCN=C(N)N` it is -0.653%.
As for `Oc1ccc(Cl)cc1C1C=C(c2ccc3c(c2)OCO3)NC(c2ccc(F)c(Br)c2)N1` (stereo unspecified), the figure is 50.7% (active).
The figure for `COc1ccc(-c2nonc2NC(=O)c2oc3ccc(F)cc3c2C)cc1OC` is 4.29%; for `CC1CC(C)CN(c2ccc(S(=O)(=O)N3CCOCC3)cc2)C1` (stereo unspecified) it is 7.13%.
For the compound `Cc1oc2c(F)c(F)c(F)c(F)c2c1S(=O)(=O)Nc1cccc(C(F)(F)F)c1`, the max response was 2.32%.
Take `Cc1cc(=O)[nH]c(N/N=C/c2c(C)nn(-c3ccccc3Cl)c2Cl)n1`: the max response is 10.2% (active).
As for `COc1cccc(NC(C)=[N+](C)CCNS(=O)(=O)c2ccc(Cl)cc2)c1`, the figure is 43.4% (active).
As for `O=C(COC(=O)/C=C/c1nc2ccccc2s1)Nc1ccccc1Oc1ccccc1`, the figure is -1.69%; as for `Cc1ccc(C(C)C)c(OCCSc2nc3ccccc3n2CC(=O)O)c1`, -3.05%; as for `COc1ccc(Br)cc1/C=N/Nc1ccc(Cl)c(C(=O)O)c1`, 7.13%.
The figure for `CC1CCN(S(=O)(=O)c2ccc3c(c2)n(C)c(=O)n3C)CC1` is 2.78%; for `O=C(NCCc1ccc(F)cc1)c1n[nH]c2ccccc12` it is 43.7% (active); for `O=C(Cn1ncc2c3ccccc3n(Cc3ccccc3)c2c1=O)NCCCN1CCOCC1` it is 6.16%.
On to `CC(=O)Nc1ccc(CN2CCC(Oc3ccc(C(=O)N4CCCC4)cc3)CC2)cc1`, for which the max response is -0.693%.
Take `COc1ccc(-c2oc(/N=C/N3CCCC3)c(C#N)c2-c2ccc(OC)cc2)cc1`: the max response is -5.61%.
As for `CSc1ccc(CN2C(=O)NC3(CCCCCC3)C2=O)cc1`, the figure is -3.95%; as for `O=S(=O)(N/N=C\c1cccn1-c1ccccc1)c1ccc2ccccc2c1`, -3.05%.
Turning to `CCC(C)NCCOCCOc1ccc(Br)cc1C` (stereo unspecified), the max response is -2.66%.
The figure for `Cc1nn2c(=O)cc(COC(=O)c3ccc(NC(=O)C(C)(C)C)cc3)nc2s1` is -6.18%.
As for `Cc1cc(Br)ccc1NC(=S)NC1CCCC1`, the figure is 30.4% (active).
In the case of `COc1cc(OC)c2c(C)cc(=O)oc2c1C(CCN1CCCCC1)c1ccc(N(C)C)cc1` (stereo unspecified), the max response was -1.45%.

(Values after PubChem BioAssay AID2314 (National Center for Advancing Translational Sciences (NCATS), 2010).)
